Our source for the INHIBITION values is ChEMBL document CHEMBL4513216, “Probing the Open Global Health Chemical Diversity Library for Multistage-Active Starting Points for Next-Generation Antimalarials” (ACS Infect Dis, 2020).

The whole screen tested about 69,000 compounds, of which about 8,600 (12%) showed an effect of 50% or more. The entries come from a sample that favours strong results as a whole.

The assay relates to Plasmodium berghei. Description: Screen against P. berghei liver stage (PbLuc), transformed with Luciferase, at 10uM. The assay is classed as functional, HepG2. The note with it: tested at 10 uM.
For the compound `Cn1ccc(CN2CCC(OCc3ccccc3)CC2)cc1=O`, the INHIBITION is 3.15%. Then `COc1ccccc1C(=O)NCC(c1cccn1C)N1CCOCC1` (stereo not drawn), with 44.9%; and `COc1ccc(CCC2CCCCN2)cc1` (stereo not drawn), with 49.6%.

Take `COc1c(CNCc2ccc(N(C)C)nc2)c(C)nn1C`: the INHIBITION was 11.25%. Then `Nc1nc(CN2CCCCC2Cn2cncn2)nc2ccccc12` (stereo not drawn), with 32.9%; and `O=C(NC1CCN(c2cccc(C(F)(F)F)n2)CC1)C1CC1`, with 29%; and `c1csc(N2CCCN(Cc3noc(C4CC4)n3)CC2)n1`, with 7.67%.

Consider `Cc1oc(-c2ccco2)nc1CN1CCc2cnc(C(C)C)nc2C1`, for which the INHIBITION is 21.9%. Take `Cc1c[nH]nc1C1CCCN(C(=O)c2c(C)noc2C)C1` (stereo not drawn): the INHIBITION stood at 23.4%. Then `Clc1ccc(CN2CCC(C3CCN(Cc4cccnc4)CC3)C2)cc1` (stereo not drawn), with 36.8%; and `OCCN(Cc1ccncc1)CC1(c2ccc(Cl)cc2)CC1`, with 46.2%. With `Cc1cc2c(N)nc(=O)n(CC(=O)Nc3ccccc3)c2s1` the figure was 1.45%; with `O=c1[nH]c2nc(NCC3CCCO3)ncc2c(=O)n1-c1ccc(F)cc1` (stereo not drawn), 88.8%; with `CCS(=O)(=O)c1ccc(N2CCC(NC(=O)CC3CCCC3)CC2)cc1`, 60.1%. Take `CCN(CC)c1ccc(C(=O)N2CCCC(n3cncn3)C2)cn1` (stereo not drawn): the INHIBITION came to -12.7%. With `COc1ccc(F)c(F)c1CN1CCC2(CC1)[C@H](O)C[C@@H]2OCCN` the figure was 7.31%. In the case of `O=C(NCc1ccco1)N1CCCCC1c1nc(-c2ccncc2)no1` (stereo not drawn), the INHIBITION is -31%. As for `CC(C)C(C(=O)N1CCC(N(C)c2cccnn2)CC1)n1cncn1` (stereo not drawn), the INHIBITION is given as 36.9%. With `O=C(c1cc[nH]n1)N1CCC(F)(F)C2(CCN(c3ccccn3)C2)C1` (stereo not drawn), the INHIBITION is given as 37.8%. Then `Nc1cccnc1N1CCC(C(F)(F)F)CC1`, with -22.5%. In the case of `O=c1cc2c(nn1CN1CCOCC1)CCC2`, the INHIBITION is on record as -1.58%.

Turning to `Cc1nn(C)c2cnn(Cc3ccc(C(=O)N4CCCCC4)o3)c12`, the INHIBITION is 21.7%. In the case of `CC1CCCN(Cc2c(C3CCOCC3)[nH]c3ncccc23)C1` (stereo not drawn), the INHIBITION worked out at 59.7%. `Cc1noc(C)c1-c1ccnc(C2CCN(S(=O)(=O)N(C)C)CC2)c1`: the INHIBITION is on record as 35.2%. With `CC(C)c1nc(O)c2nnn(C[C@H]3CCCN(Cc4ccsc4)C3)c2n1` the figure was 32.3%; with `O=C(NCC1(O)CCSC1)c1ccoc1` (stereo not drawn), 86.7%.

On to `COc1ncccc1C(=O)N1C[C@@H]2COC[C@]2(CN(C)C)C1`, for which the INHIBITION is recorded as -35.2%. With `O=C(CN1CCCC1Cn1cncn1)NCCOc1ccccc1` (stereo not drawn) the figure was 36.1%. On to `O=S(=O)(c1cccs1)N1CCN(Cc2nc(-c3ccco3)cs2)CC1`, for which the INHIBITION is 57.1%.

On to `CCN(C)Cc1cccc(CNC(=O)CSCc2ccccn2)c1`, for which the INHIBITION is 20.8%. With `CN(C)C(=O)C1CCCN(C(=O)c2ccccc2-n2cc(CN)cn2)C1` (stereo not drawn), the INHIBITION is reported as 50.8%. With `CS(=O)(=O)N1C[C@@H]2COC[C@]2(C(=O)NCCc2cccs2)C1` the figure was 24.9%; with `Nc1cc(-c2cccs2)nn(CC(=O)NCC2CCCCC2)c1=O`, 6.32%; with `COc1cccc(SCCCn2cnc3c(N)ncnc32)c1`, 52.1%. With `c1cc(-c2cnccn2)cc(-c2ccn(CCN3CCCCC3)n2)c1` the figure was 5.38%; with `COCCn1cnnc1C1CCCN(C(C)C)C1` (stereo not drawn), -16.5%; with `CS(=O)(=O)NCC1CCCCN1C(=O)Nc1cccnc1N1CCCC1` (stereo not drawn), 34.7%.

`Cc1nc(CNCC2Cn3nncc3CO2)cs1` (stereo not drawn): the INHIBITION is on record as 5.89%. With `Cn1nccc1C1CCN(Cc2ccn(-c3ccccc3)n2)CC1` the figure was 74.2%; with `COCC1c2nnn(C)c2CCN1C(=O)COc1ccccc1OC` (stereo not drawn), 53%; with `COCCN(C)C[C@@H]1CN(c2cc(C)nc3ccccc23)C[C@@H]1CO`, -34.8%.

For the compound `CCc1ccc(O)c(C(=O)N2CCN(CC(=O)N(CC)CC)CC2)c1`, the INHIBITION amounted to 56.6%.

For `Cc1ccc(N2CCc3ncc(CNc4ccccn4)n3CC2)nn1`, the INHIBITION came out at 18.4%.

For the compound `Cc1ccc(N2CCN(C(=O)CCc3n[nH]c(C)n3)CC2=O)cc1`, the INHIBITION stood at 2.7%.

In the case of `Cc1ccc(CNCCN2CCOCC2)o1`, the INHIBITION is 5.34%. With `CCn1cc(S(=O)(=O)Nc2nc3c(s2)CC(C)CC3)cn1` (stereo not drawn) the figure was 11.7%; with `CCOc1ccc(SCCS(=O)(=O)CC)cc1`, 3.84%.

Turning to `Cn1cccc1CN1CCc2c(nc(-c3ccccn3)[nH]c2=O)C1`, the INHIBITION is listed as 6.32%. With `O=C(NCC1CCC(c2ccnc3ncnn23)CC1)C1CC1` (stereo not drawn) the figure was 21.1%; with `Cc1ccc2[nH]c(=O)cc(C(=O)N[C@@H]3C[C@@H](CO)N(C)C3)c2c1`, 46.7%; with `CN1C[C@@H]2C[C@H](C(=O)Nc3cccnc3)[C@H](C1)O2`, 41.6%.

Regarding `Nc1nc(CN2CCCC2Cn2cncn2)nc2ccccc12` (stereo not drawn), the INHIBITION was -26.22%. With `Cc1ccc2oc(C(=O)N3CCCC(n4nc(C)nc4C)C3)cc2n1` (stereo not drawn) the figure was -2.95%; with `c1ccc(Cc2noc(CN(Cc3cccs3)CC3CCCO3)n2)cc1` (stereo not drawn), 15.3%; with `CC(c1cccc(S(N)(=O)=O)c1)N(C)CCCOc1ccccc1` (stereo not drawn), 23.4%. Consider `Cc1noc(C)c1CN1CCC2(CC1)CC(Oc1cccnc1)C2`, for which the INHIBITION was determined as 30.5%. Consider `COc1ccccc1NC(=O)CC(C)NCCc1sc(C)nc1C` (stereo not drawn), for which the INHIBITION was 71.3%. On to `C[C@@H]1CN(Cc2cc3ccccc3n2C)CC[C@]1(C)O`, for which the INHIBITION came to -13.6%.

`CN(Cc1ccc(N2CCOCC2)cc1)C(=O)Cn1cccnc1=O`: the INHIBITION is recorded as 7.08%.

Turning to `CCC(=O)N1CCC1c1cc(NC2CCCC2)nc(C)n1` (stereo not drawn), the INHIBITION was 14.5%. As for `O=C(Nc1cccc(C(F)(F)F)c1)N1CCN(CCn2ccnc2)CC1`, the INHIBITION was 60.2%. Then `CCc1ccc(NC(=O)c2cnc(N3CCCC3)nc2C)cc1`, with -55.4%. In the case of `CCc1cnc2c(c1Nc1ccncc1)c(=O)n(C)c(=O)n2C`, the INHIBITION was 27.6%.

On to `O=C(NCCO)c1sc2ncccc2c1C1CN(C2CCCC2)CCO1` (stereo not drawn), for which the INHIBITION was -10.4%.

Regarding `CCOC(C)c1noc(CN2CCN(Cc3cccnc3)CC2)n1` (stereo not drawn), the INHIBITION came out at 34.4%. In the case of `CC(C)(C)NCc1ccc(OCc2ccc3c(c2)OCCO3)cc1`, the INHIBITION is recorded as -47.8%.

For `O=c1[nH]nc2c(N3CCC(NC4CCOCC4)CC3)nccn12`, the INHIBITION stood at 33.3%. With `O=C(NS(=O)(=O)c1cccnc1)C1CC(c2ccccc2)=NO1` (stereo not drawn) the figure was 28.7%; with `CS(=O)(=O)N1CCO[C@@H]2CN(Cc3ccncc3)C[C@@H]2C1`, 18.5%. Then `CSCCC(NC(N)=O)C(=O)NCc1ccc(-n2cccn2)cc1` (stereo not drawn), with 56.6%.

For `Cc1noc(C)c1CN1CC[C@H]2OCC[C@@H](C(=O)N3CCCO3)[C@@H]2C1`, the INHIBITION was 34.1%.

Turning to `CC(C)c1nc(C2CCCN2C(=O)c2nccnc2N)no1` (stereo not drawn), the INHIBITION was 61.1%. Take `COCCN(Cc1ccoc1)C(=O)c1ccccn1`: the INHIBITION is recorded as 11.8%.
